TEAD-YAP inh = TEAD-YAP interaction inhibition. HEK-TIYL cells, TEAD-Gal4/YAP UAS-luciferase luminescence. inhibition, % at 9.12 µM. 640,000 compounds, 1.4% hits. AID 1259422; in the data active = inhibition above about 32%;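 also: 0% = median of test compound wells and 100% = reference inhibitor wells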
MITF primary = inhibitors of human MITF; O75030; AlphaScreen MITF homodimerization, bead proximity signal; inhibition, % at 2.6 µM; 650,000 compounds, 0.91% hits; in the data active = inhibition above about 50%;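 also: 0% = vehicle wells with protein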
GPR151 ag = activators of human GPR151. PathHunter beta-arrestin GPR151 cells, luminescence. activation, % at 11.2 µM. 650,000 compounds, 1% hits. AID 1508602; in the data active = activation above about 4.9%;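 also: 0% = median of compound wells and 100% = cells with positive control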
FBW7 act = human FBW7 E3 ligase activation, primary screen; Q969H0; AlphaScreen FBW7–phospho-cyclin E peptide binding, activator screen; normalized activity (activation), % at 26.1 µM; 650,000 compounds, 0.13% hits; in the data active = normalized activity above about 1.9%;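 also: purified mutant Fbw7 with reduced substrate affinity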
GPR151 confirm = human GPR151 activation, confirmation screen | shares compounds with GPR151 ag | GPR151 PathHunter beta-arrestin cells, luminescence, 90 min; % of EA-reagent control over plate median | activation, % at 11.2 µM | 6,700 tested, under 10 active;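 active = mean percent activation across replicates above the confirmation screen cutoff of 4.91%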
GPR119 counter = activates human GPR119 in a GPR151 counter-screen; GPR119 PathHunter beta-arrestin cells, luminescence, 90 min; 0 = compound-well median, 100 = enzyme-acceptor control; activation, % at 11.2 µM; shares compounds with GPR151 ag; 6,700 compounds, 0.3% hits; AID 1508611;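 active = mean percent activation in the counterscreen above 29.09%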;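 also: counterscreen on off-target GPR119 to flag nonselective hits from the GPR151 activator screen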
Target sequence (Q8TDV5 whole entry, looked up): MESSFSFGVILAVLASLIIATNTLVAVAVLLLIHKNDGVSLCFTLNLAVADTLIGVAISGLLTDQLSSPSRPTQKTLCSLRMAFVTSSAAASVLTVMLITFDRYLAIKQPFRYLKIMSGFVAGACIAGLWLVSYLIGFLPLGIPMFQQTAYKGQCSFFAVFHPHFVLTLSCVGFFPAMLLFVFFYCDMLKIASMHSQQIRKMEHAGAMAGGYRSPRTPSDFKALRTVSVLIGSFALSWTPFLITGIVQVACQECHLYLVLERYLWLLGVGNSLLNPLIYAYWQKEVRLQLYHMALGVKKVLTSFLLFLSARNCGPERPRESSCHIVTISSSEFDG
Active calls of the source: *; · = no result shown; ! = repeats disagree. Hits are enriched below; roughly 3.4% of the tested compounds scored in any of these assays.

SMILES | TEAD-YAP inh | MITF primary | GPR151 ag | FBW7 act | GPR151 confirm | GPR119 counter
COc1ccccc1C1c2c(oc3ccc(C)cc3c2=O)C(=O)N1CCN1CCOCC1 (stereo not drawn) | 3 | -9 | 13* | 0 | 1 | 7
CCOC(=O)c1c(NC(=O)CSc2n[nH]c(N)n2)sc(C(C)=O)c1C | -4 | 6 | 13* | 0 | 0 | -3
Cc1noc(C)c1C(=O)N1CCN(S(C)(=O)=O)CC1 | 9 | 0 | 0 | 0 | · | ·
CCOc1ccc(C2C(C(=O)OC3CCCCC3)=C(C)NC3=C2C(=O)CCC3)cc1OC (stereo not drawn) | 4 | -7 | 1 | 0 | · | ·
COC(=O)c1ccc(NC(=O)C2CC3c4ccccc4C2c2ccccc23)cc1 (stereo not drawn) | 7 | 12 | -1 | 0 | · | ·
Ic1ccc(OCCCNC2CCCC2)cc1 | 13 | 9 | 1 | 0 | · | ·
COc1ccc(Cl)cc1NC(=O)N(C)Cc1c(C)nn(C)c1C | -21 | -15 | 9.6* | 1 | 1 | -2
CCCCC(C(=O)OC)N1C(=O)c2cc(Cl)c(Cl)cc2C1=O (stereo not drawn) | -1 | -2 | 7.6* | 0 | 0 | 5
O=C(Nc1cccnc1)c1ccc2c(c1)C(=O)N(C1CCCCC1)C2=O | -6 | -4 | -1 | 0 | · | ·
CCOC(=O)C(C#N)C(=O)c1ccc(N2C(=O)CCC2=O)cc1 (stereo not drawn) | 14 | 9 | 6.6* | 1 | -1 | -10
NC(=O)CSc1nnc(Cc2ccccc2)n1-c1ccc(F)cc1 | 5 | -3 | 6.0* | 0 | 1 | -7
O=S(=O)(c1cccc2ccccc12)N1CCN(c2ccc(F)cc2)CC1 | -5 | 0 | 19* | 0 | 0 | -6
Nc1nc(Nc2ccc(N3CCOCC3)cc2)cc(N2CCc3ccccc3C2)n1 | 3 | 8 | -1 | 0 | · | ·
CCOC(=O)c1cccc(NC(=O)n2ncc3cc(Cl)ccc32)c1 | 85* | 2 | 5.6* | 0 | 0 | -3
CCCCOC(=O)Nc1ccc(S(=O)(=O)Nc2cccc([N+](=O)[O-])c2)cc1 | -6 | -1 | 5.3* | 0 | 0 | -2
O=C(NCc1ccccc1Cl)C1CC1 | -15 | -2 | -1 | 1 | · | ·
COc1cccc(NC(=O)CCc2c(C)nc3cc(-c4ccccc4OC)nn3c2C)c1 | -10 | -16 | 8.2* | 0 | 0 | -7
O=[N+]([O-])c1c(Cl)cc(O)c2c1C1C=CCC1C(c1ccc(Cl)cc1)N2 (stereo not drawn) | 14 | 32 | 1 | 0 | · | ·

Screening data: PubChem, The Scripps Research Institute Molecular Screening Center
